Test results: the supplement of paper PMC6555819

Legend:
Assay in all cases: PBM binding z-score (relative to random genomic background probes); higher = stronger binding; sequences stand for … in GC…GCGATTGACAGCGTAGAATGAAGG
[1] = tested on: PPARg:RXRa DBDmut IVT, anti-RXR (DBD mutation: RXRa K156A/R161A, NR concentration 270 nM, RXRa partner concentration 90 nM)
Procedure, shortened: (§1)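 Antibodies against each partner of ligand-free nuclear receptor dimers (one per run) detected binding on custom Agilent 4×180K protein-binding microarrays after 1 h incubation. The double-stranded probes had 34-nt variable regions carrying direct-repeat seeds, single-nucleotide variants, half-site ablations and random human genomic background sequences. Binding z-scores, from regression-normalized fluorescence, use the random background probes as reference.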

[2] = tested on: PPARg:RXRa IVT, anti-PPARg (NR concentration 270 nM, RXRa partner concentration 90 nM)
Procedure, shortened: as §1

[3] = tested on: PPARg DBDmut:RXRa IVT, anti-PPARg (DBD mutation: PPARg1 K132A/R137A, NR concentration 270 nM, RXRa partner concentration 90 nM)
Procedure, shortened: as §1

[4] = tested on: PPARg DBDmut IVT, anti-PPARg (DBD mutation: PPARg1 K132A/R137A, NR concentration 270 nM)
Procedure, shortened: as §1

[5] = tested on: PPARg homodimer (NR concentration 180 nM)
Procedure, shortened: as §1

[6] = tested on: PXR:RXRa (NR concentration 270 nM, RXRa partner concentration 90 nM)
Procedure, shortened: as §1

[7] = tested on: PXR homodimer (NR concentration 270 nM)
Procedure, shortened: as §1

[8] = tested on: RARa:RXR (NR concentration 270 nM, RXRa partner concentration 90 nM)
Procedure, shortened: as §1

[9] = tested on: RARa homodimer (NR concentration 270 nM)
Procedure, shortened: as §1

[10] = tested on: RARb:RXRa (NR concentration 270 nM, RXRa partner concentration 90 nM)
Procedure, shortened: as §1

[11] = tested on: RARb homodimer (NR concentration 270 nM)
Procedure, shortened: as §1

[12] = tested on: RARg:RXRa (NR concentration 270 nM, RXRa partner concentration 90 nM)
Procedure, shortened: as §1

[13] = tested on: RARg homodimer (NR concentration 270 nM)
Procedure, shortened: as §1

[14] = tested on: RXRa DBDmut IVT, anti-RXR (DBD mutation: RXRa K156A/R161A, NR concentration 90 nM)
Procedure, shortened: as §1

[15] = tested on: RXRa homodimer (NR concentration 180 nM)
Procedure, shortened: as §1

[16] = tested on: THRa:RXRa (NR concentration 90 nM, RXRa partner concentration 90 nM)
Procedure, shortened: as §1

[17] = tested on: THRa homodimer (NR concentration 90 nM)
Procedure, shortened: as §1

[18] = tested on: VDR:RXRa (NR concentration 270 nM, RXRa partner concentration 90 nM)
Procedure, shortened: as §1

[19] = tested on: VDR homodimer (NR concentration 270 nM)
Procedure, shortened: as §1

Row | Sequence | PBM binding z-score [1] | PBM binding z-score [2] | PBM binding z-score [3] | PBM binding z-score [4] | PBM binding z-score [5] | PBM binding z-score [6] | PBM binding z-score [7] | PBM binding z-score [8] | PBM binding z-score [9] | PBM binding z-score [10] | PBM binding z-score [11] | PBM binding z-score [12] | PBM binding z-score [13] | PBM binding z-score [14] | PBM binding z-score [15] | PBM binding z-score [16] | PBM binding z-score [17] | PBM binding z-score [18] | PBM binding z-score [19]
1 | TCGAGTAGGTTACCAATGGGGTATTCAGCTTTCT | 3.18 | 2.46 | -0.47 | -0.0236 | -0.0597 | 0.05 | -0.757 | 0.339 | -0.642 | 0.76 | 0.128 | 0.0634 | 0.354 | 0.563 | 0.443 | 0.253 | -0.473 | 0.0284 | -0.39
2 | GGAACGAGGGCAAAGTGGATAGCATCTGTCGACG | 3.95 | 3.72 | 0.652 | 0.661 | 1.42 | 0.489 | 0.241 | 0.674 | -0.182 | 2.27 | 1.05 | 1.54 | 1.53 | 2.28 | 1.21 | 0.965 | -0.332 | 1.08 | 1.01
3 | CCTAGTTGGTCAAGGTCGCACACGCTATAGGTAC | 1.4 | 1.87 | 0.308 | 0.288 | 1.55 | 1.57 | 1.04 | 1.69 | 0.482 | 2.43 | 2.39 | 1.87 | 2.27 | 0.634 | 1.83 | 2.64 | 1.75 | 1.75 | 2.3
4 | TTACCAAGGTGAGTTGAGGTCGTTGATCCAACTC | 0.767 | 1.95 | -0.517 | -0.489 | 0.402 | 4.83 | 0.689 | 2.24 | -0.309 | 1.54 | 1.84 | 1.33 | 1.18 | 0.713 | 1.56 | 4.72 | 2.28 | 4.05 | 2.18
5 | GAAACGAGGGCAAGTTGATAGCAGAGTTTGATGG | 5.01 | 4.04 | 0.483 | 0.387 | 0.633 | 0.91 | 1.01 | 0.741 | -0.324 | 2.48 | 1.68 | 1.6 | 1.94 | 2.43 | 1.02 | 1.41 | 0.0214 | 1.51 | 1.97
6 | TGAATGAGGTTATATGATCAGGGAACGTTGCAAA | 1.01 | 1.63 | 0.22 | 0.825 | 0.489 | 1.04 | 0.00293 | 1.77 | 0.606 | 1.26 | 0.492 | 1.64 | 0.971 | 1.26 | 2.06 | 1.98 | 0.364 | 1.33 | 0.855
7 | TCTGCTAGCTCAGTTGGTCAGCTAACGAGCTGCC | 0.435 | 0.0097 | -0.882 | -0.216 | -1.73 | -0.874 | -1.69 | -0.998 | -2.24 | -0.575 | -1.04 | -0.955 | -0.903 | -0.192 | -1.34 | -1.6 | -1.25 | -0.839 | -1.56
8 | CAAACTAGGTCAAGGCCAAAGTCGGTTTGTGCCA | 8.27 | 8.75 | 3.6 | 3.41 | 3.12 | 1.8 | -0.0922 | 2.28 | -0.0524 | 4.25 | 3.53 | 3.91 | 4.51 | 1.81 | 2.77 | 2.91 | 1.39 | 1.84 | 1.22
9 | TCTTGTAGATCAAATGTTAAGAAAGCCGAAGCCT | 2.21 | 0.573 | 0.744 | 0.647 | 0.284 | 0.199 | 0.012 | 0.519 | 0.868 | -0.134 | -0.797 | -0.173 | -0.241 | 1.15 | 0.176 | -0.551 | -0.39 | 0.366 | -0.522
10 | CCTCGGAGGACAACAGGAGGTCAGCGCTGCCAGA | 0.165 | 0.649 | -1.42 | -1.72 | 2.38 | 2.56 | 0.451 | 2.71 | 0.815 | 3.27 | 3.96 | 4.12 | 4.04 | 0.326 | 2.28 | 3.14 | 1.31 | 2.39 | 1.13
11 | CCTCGGAGGACAACAGGTGGTCAGAGCTGCCAGA | -0.455 | -0.616 | -2.74 | -2.26 | -0.317 | -0.667 | -0.589 | -0.583 | -0.066 | 1.04 | 0.83 | 0.693 | 1.32 | -0.142 | -0.432 | 0.397 | -0.269 | -0.645 | -0.187
12 | ACGATTAGTTGACTTAGGGCAACCGATACGACGC | -0.586 | 0.153 | 0.298 | 0.246 | -0.134 | 0.199 | -0.0112 | 0.392 | 0.251 | 0.703 | 0.941 | 0.65 | 0.654 | 0.0967 | 0.512 | 1.43 | 0.264 | 0.161 | -0.201
13 | TTAGCAAGGTGAAAGGTCGTTGATGCACGCCTTG | 2.15 | 4.63 | 0.373 | -0.113 | 1.42 | 3.85 | 0.158 | 5.72 | -0.524 | 2.98 | 2.23 | 4.16 | 1.75 | 0.67 | 5.52 | 3.02 | 0.254 | 2.93 | 1.18
14 | AGAAAGAGGGCAATGAGTTGATAGCACGGGTGGC | 2.75 | 1.6 | 0.0853 | 0.306 | 0.658 | 1.84 | 4.38 | 0.758 | 0.0375 | 2.46 | 1.65 | 1.64 | 2.08 | 1.7 | 1.07 | 0.681 | -0.101 | 5.59 | 3.05
15 | TCGAGTTGGTCACGGAGGTCACACACGACGGGTA | 0.979 | 2.98 | 0.179 | 0.0233 | 2.35 | 4.79 | 1.32 | 4.55 | 0.63 | 3.84 | 4.47 | 4.77 | 4.81 | 1.32 | 4.92 | 3.77 | 2.24 | 5.91 | 3.52
